# Compound activity deposited in PubChem BioAssay by National Center for Advancing Translational Sciences (NCATS).
# An excerpt weighted towards active compounds, which were near 2.3% of everything screened.
# WRN helicase inh-1: qHTS for Inhibitors of WRN Helicase; Potency, µM (series often up to 114 µM), most hits filed as inhibitors; actives 0.46% (n = 360,000); AID 651768, 2012; Bifunctional 3'-5' exonuclease/ATP-dependent helicase WRN (Homo sapiens), Q14191; WRN helicase unwinding, fluorescent forked duplex, kinetic; note: nearly all actives have a fitted effect of over 55% in size
#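 Fluorescence dequenching readout, ex 525 nm/em 598 nm, kinetic mode: forked duplex DNA (100 nM final) with adjacent fluorophore and quencher unwound by WRN (20 nM final) with 2 mM ATP. Compound preincubation 15 min, room temperature.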
# Pol kappa inh-1: qHTS for Inhibitors of Polymerase Kappa. Potency, µM (doses to about 107 µM), actives largely listed as inhibitors. DNA polymerase kappa (Homo sapiens), Q9UBT6. AID 588579, 2011. actives 0.53% (n = 400,000). purified Pol kappa, fluorescent DNA synthesis assay, 10 min
#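 Kinetic fluorescence readout at 0 and 10 min followed reaction start with substrate at 50 nM final. Beforehand, enzyme (10 nM Pol kappa) stood 15 min with compound at room temperature; buffer-only wells were negative controls.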
# POLB inh: qHTS Assay for Inhibitors of DNA Polymerase Beta | AID 485314, 2010 | P06746 | Potency, µM (doses to about 114 µM), usual class: inhibitors | Pol beta primer extension/strand displacement, fluorescence kinetic | actives 1.3% (n = 340,000)
#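 Values derive from four-parameter Hill fits of normalized kinetic data: reads at 0 and 10 min following addition of 50 nM substrate to 10 nM Pol beta preincubated 15 min with compound.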
# POLI inh: qHTS for Inhibitors of Polymerase Iota. AID 588590, 2011. actives 1% (n = 390,000). DNA polymerase iota (Homo sapiens), Q9UNA4. Pol iota fluorescent replication assay, 10 min. Potency, µM (top dose mostly 115 µM), actives largely listed as inhibitors
# Target sequence (Q9UNA4 whole entry, looked up): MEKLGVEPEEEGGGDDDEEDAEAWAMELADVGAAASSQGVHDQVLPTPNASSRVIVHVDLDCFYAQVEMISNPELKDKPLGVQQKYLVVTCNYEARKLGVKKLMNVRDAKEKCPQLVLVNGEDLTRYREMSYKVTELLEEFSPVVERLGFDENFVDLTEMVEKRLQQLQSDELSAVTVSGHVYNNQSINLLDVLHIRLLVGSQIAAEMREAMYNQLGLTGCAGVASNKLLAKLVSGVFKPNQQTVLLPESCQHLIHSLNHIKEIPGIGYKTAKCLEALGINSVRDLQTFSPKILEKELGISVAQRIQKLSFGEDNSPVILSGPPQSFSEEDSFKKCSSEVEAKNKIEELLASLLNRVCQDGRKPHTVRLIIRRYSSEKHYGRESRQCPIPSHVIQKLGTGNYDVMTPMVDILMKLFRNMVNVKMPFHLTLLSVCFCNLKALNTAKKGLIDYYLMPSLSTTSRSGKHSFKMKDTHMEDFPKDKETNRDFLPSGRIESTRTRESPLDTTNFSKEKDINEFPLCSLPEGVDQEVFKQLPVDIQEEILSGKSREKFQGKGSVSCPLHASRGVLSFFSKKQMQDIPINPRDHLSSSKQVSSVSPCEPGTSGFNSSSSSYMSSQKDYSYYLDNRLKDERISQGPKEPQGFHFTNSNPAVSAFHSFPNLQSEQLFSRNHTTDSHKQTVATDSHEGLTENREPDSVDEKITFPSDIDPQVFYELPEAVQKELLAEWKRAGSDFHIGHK
#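 Fluorescent replication assay read twice, at 0 min and 10 min after adding 50 nM (final) substrate. Enzyme (10 nM) and compounds were first incubated 15 min at room temperature; enzyme-free buffer wells were negative controls.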
# Pol eta inh-1: qHTS for Inhibitors of Polymerase Eta | Potency, µM (titrated, usually from 114 µM), most hits filed as inhibitors | DNA polymerase eta (Homo sapiens), Q9Y253 | actives 1.2% (n = 390,000) | recombinant Pol eta, fluorescent DNA replication assay
#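 Pol eta (10 nM) was preincubated with compounds for 15 min at room temperature, after which fluorescent replication substrate (50 nM final) was added to start the reaction. Fluorescence was read kinetically at 0 and 10 min.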
# PGK validate: qHTS for inhibitors of Phosphogylcerate Kinase: Hit Validation Screen | actives 79% (n = 500) | Potency, µM (highest dose often 57.5 µM), usual class: inhibitors | shares compounds with Pol kappa inh-1 | TbPGK coupled GAPDH assay, Kinase-Glo luminescence; note: nearly all actives have a fitted effect of over 65% in size
# Pol iota confirm: qHTS for Inhibitors of Polymerase Iota: Confirmatory Assay for Cherry-picked Compounds; shares compounds with Pol kappa inh-1; Pol iota primer extension, TAMRA/BHQ fluorescence; Potency, µM, usual class: inhibitors; actives 77% (n = 1,500); AID 720496, 2013
# GALK confirm: Confirmation Assay for Inhibitors of Human Galactokinase (GALK); shares compounds with Pol eta inh-1; purified GALK, Kinase-Glo ATP depletion luminescence; Potency, µM (titrated, usually from 115 µM), hits mostly inhibitors; actives 70% (n = 150); AID 2015, 2009
# GALK redox cs: Confirmatory Assay for Inhibitors of Human Galactokinase (GALK): Phenol-HRP redox assay counterscreen; shares compounds with Pol eta inh-1; Phenol red-HRP H2O2 redox cycling, absorbance 600 nm; Potency, µM (top dose mostly 115 µM), hits mostly inhibitors; actives 40% (n = 150)
# HEK293 viability: Secondary Assay for Inhibitors of Human Galactokinase (GALK): HEK-293 Cell Viability Assay; actives 10% (n = 170); Potency, µM (top dose mostly 46.1 µM), most hits filed as inhibitors; shares compounds with Pol eta inh-1; HEK-293 viability, ATP luminescence (CellTiter-Glo), 24/48 h
# Pol kappa inh-2: qHTS for Inhibitors of Polymerase Kappa: Confirmatory Assay for Cherry-picked Compounds | purified Pol-kappa, fluorescent strand-displacement substrate | actives 76% (n = 920) | shares compounds with Pol eta inh-1 | Potency, µM, actives largely listed as inhibitors
# Pol eta inh-2: qHTS for Inhibitors of Polymerase Eta: Confirmatory Assay for Cherry-picked Compounds; shares compounds with Pol eta inh-1; actives 64% (n = 2,600); AID 720502, 2013; Pol eta primer extension, TAMRA/BHQ fluorescence, 10 min; Potency, µM, hits mostly inhibitors
# WRN helicase inh-2: qHTS for Inhibitors of WRN Helicase: Confirmatory Assay for Cherry-picked Compounds. Potency, µM (doses to about 57.1 µM), most hits filed as inhibitors. WRN helicase DNA unwinding, fluorescence kinetic. actives 63% (n = 610). shares compounds with WRN helicase inh-1; note: nearly all actives have a fitted effect of over 65% in size
# TO displacement: qHTS for Inhibitors of WRN Helicase: Thiazole Orange DNA Binding Counterscreen; Potency, µM (highest dose often 57.1 µM), usual class: inhibitors; actives 10% (n = 610); thiazole orange DNA binding displacement, fluorescence; shares compounds with WRN helicase inh-1; AID 720499, 2013;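 note: drop in dye fluorescence marks compound binding to DNA; nearly all actives have a fitted effect of over 60% in size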
# BLM counter: qHTS for Inhibitors of WRN Helicase: BLM Helicase Counterscreen for WRN Inhibitors; shares compounds with WRN helicase inh-1; Recombinant BLM helicase DNA unwinding, red fluorescence; Potency, µM (doses to about 57.1 µM), actives largely listed as inhibitors; actives 60% (n = 610); AID 720503, 2013; note: nearly all actives have a fitted effect of over 60% in size
# Numbers stand for hits; – = inactive; ? = inconclusive; · = no result shown; [ ] = remark or other dose. Calls come from the whole dose curve; as a rule, active = well fitted curve in the direction sought with a large enough effect; inconclusive = small, poorly fitted or top-dose-only effect, or another doubt; inactive = no such curve, though single readings can be large; an effect the other way counts as inactive or inconclusive.
SMILES,WRN helicase inh-1,Pol kappa inh-1,POLB inh,POLI inh,Pol eta inh-1,Pol iota confirm,Pol eta inh-2,WRN helicase inh-2,TO displacement,BLM counter,others
COc1ccc(/C=C2\SC(=O)N(CC(=O)Nc3ccc(O)cc3)C2=O)cc1OC,–,–,–,?,–,·,·,·,·,·,
O=C(O)CSc1cc(NS(=O)(=O)c2ccc(Cl)cc2)c2ccccc2c1O,13µM,–,79µM,3.2µM,20µM,84,76,?,–,?,Pol kappa inh-2=67
CC1(C)CC(=O)C(C(C2=C(O)CC(C)(C)CC2=O)c2cccs2)C(=O)C1 (centres undefined),?,–,–,?,–,·,·,–,–,–,
Cn1cnc([N+](=O)[O-])c1S(=O)(=O)c1ccc(Cl)cc1,?,–,–,–,–,·,·,–,–,–,
CCc1ccccc1NC(=O)Cn1c(=O)n(-c2ccc(C)c(C)c2)c(=O)c2oc3ccccc3c21,·,–,–,–,–,·,·,·,·,·,
CCc1ccc(CN(Cc2ccco2)c2cnc(S(C)(=O)=O)nc2C(=O)Nc2cccc(C)c2)cc1,·,–,–,–,–,·,·,·,·,·,
COc1cccc(N2CCN(c3ncc4c(n3)CCN(Cc3ccc(Br)cc3)C4)CC2)c1,·,–,–,–,–,·,·,·,·,·,
O=C(CSc1nc2ccsc2c(=O)n1CC1CCC(C(=O)O)CC1)c1ccc(Cl)cc1 (centres undefined),?,?,22µM,20µM,40µM,42,·,24µM,–,15µM,Pol kappa inh-2=60
Nc1ccc(/C=C/c2ccnc3ccccc23)c(N)c1,·,–,·,–,·,·,·,·,·,·,
CC(=C/C(=O)O)/C=C/c1ccc(Cl)o1,?,25.1µM,12.6µM,7.94µM,1.12µM,21.2,8.49,6.07µM,–,3.04µM,PGK validate=14.6µM
Cc1cc(NC(=O)Cc2cccs2)no1,?,22.4µM,8.91µM,7.94µM,22.4µM,15,19,8.57µM,24.1µM,0.961µM,
COc1ccccc1Nc1ccc2c(O)cc(S(=O)(=O)O)cc2c1,–,0.89µM,·,1.1µM,2.2µM,19,15,6.1µM,?,5.4µM,PGK validate=8.2µM;Pol kappa inh-2=3
O=C1c2cccc(NCCNCCO)c2C(=O)c2cccc(NCCNCCO)c21,7.1µM,28µM,·,45µM,7.1µM,19,·,6.1µM,1.2µM,7.6µM,Pol kappa inh-2=19
CC(=O)N1CCc2c(sc(NC(=O)CSc3ccc(C)cc3)c2-c2nc3ccccc3s2)C1,·,–,–,?,–,·,·,·,·,·,
O=C(O)c1cc2ccccc2c2c1C(=O)c1ccccc1-2,–,·,·,·,–,·,·,·,·,·,
O=C1CSC(=S)N1/N=C/c1ccc2c(c1)OCCO2,–,–,–,?,–,·,·,·,·,·,
O=C(NCc1nc2ccccc2[nH]1)c1ccc(S(=O)(=O)N2CCOCC2)cc1,–,–,–,–,–,·,·,·,·,·,PGK validate=–
O=C(NCc1cccs1)c1ccc2c(=O)n3nc(Nc4ccccc4)sc3nc2c1,·,–,?,–,?,?,·,19µM,–,3.4µM,
Nc1ccc2c(c1)C(=O)C(=O)c1ccccc1-2,35µM,–,5µM,1µM,0.79µM,6.7,4.8,19µM,?,3.4µM,PGK validate=1.6µM;GALK confirm=2.4µM;GALK redox cs=1.3µM;HEK293 viability=7.9µM
COc1ccc(O)c(C(=O)c2cc(SCC(=O)O)c3nc4sc5c(c4c(=O)n3c2)CCCC5)c1,25µM,?,?,?,22µM,21,48,22µM,?,5.4µM,
Nc1ccc(Nc2ccccc2)c(S(=O)(=O)O)c1,?,79.4µM,11.2µM,11.2µM,15.8µM,47.4,37.9,·,·,·,Pol kappa inh-2=8.44
O=C(CCCN1C(=O)/C(=C\c2ccco2)SC1=S)Nc1ccc(O)cc1C(=O)O,16µM,22µM,?,8.9µM,4.5µM,34,27,7.6µM,?,22µM,
O=C(C[N+]12CCCc3cccc(c31)CCC2)c1ccc2ccccc2c1,·,–,·,–,·,·,·,·,·,·,
O=C(O)c1cccc(N2C(=O)c3cc([N+](=O)[O-])cc4cc([N+](=O)[O-])cc(c34)C2=O)c1,40µM,22µM,6.3µM,2.2µM,4µM,42,24,27µM,–,?,PGK validate=10µM;Pol kappa inh-2=15
Cc1ccc(-c2nc3c4ccccc4[nH]c(=O)n3n2)cc1,·,–,–,–,?,?,?,·,·,·,
O=C(O)c1ccc2nc(-c3ccco3)c(-c3ccco3)nc2c1,?,22µM,3.5µM,?,3.5µM,4.7,3.8,4.3µM,3.8µM,12µM,
CC(C)(C)n1ncc2c(=O)n(Cc3ccc(Cl)c(SC(F)(F)F)c3)cnc21,·,–,·,–,·,·,·,·,·,·,
